Only some compounds are listed: those with a hit (about 19% of all), similar ones and a draw of the others.
HT1080 IDH1KD tx: HT-1080 IDH1 knockdown cell toxicity (counter line). HT-1080 IDH1 knockdown viability, ATP luminescence, 48 h. Potency, µM (highest dose often 46.1 µM), for inactives: at the top dose activity, negative = toxicity, usual class: cytotoxic. hit rate 2% among 360,000. AID 686971;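 also: potency is read from the fitted curve at half-maximal effect; 0% = DMSO wells and -100% = cell-free medium wells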
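Viability of IDH1-knockdown HT-1080 fibrosarcoma cells was assessed by CellTiter-Glo after 48 h at 37 °C with titrated compound; concentration-effect curves were classified by fit quality and response size.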
TDP1 cell CPT: DT40-hTDP1 cell growth loss with CPT; Potency, µM (doses to about 46.2 µM), inactives show at the highest dose activity change, negative = growth inhibition, most hits filed as inhibitors; hit rate 12% among 420,000; chicken DT40 Tdp1-/-;hTDP1 cells + 20 nM CPT, ATP luminescence, 48 h; also: potency is read from the fitted curve at half-maximal effect; nearly all actives have a fitted effect of over 55% in size
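Cell growth measured by CellTiter-Glo luminescence after a minimum 48 h, 37 C compound exposure with 20 nM CPT in Tdp1-knockout DT40 cells stably expressing hTDP1, seeded 400/well; qHTS titration format.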
IL1B secr inh: blocks inflammasome-driven IL-1 beta release. THP-1 LPS/ATP IL-1B secretion, AlphaLISA, 16 h; hits give low values. activity change, % at 57.5 µM. hit rate 4.7% among 360,000; in the data active = activity change below about -50%; inconclusive = mostly about -30% to -49%
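Secreted IL-1B measured by AlphaLISA bead assay after 16 h compound exposure of THP-1 cells; compounds (final up to 57.5 uM) added 1 h before LPS (250 ng/mL) and ATP (1.25 mM) stimulation; lower signal means less secretion.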
TDP1 cell noCPT: qHTS for Inhibitors of human tyrosyl-DNA phosphodiesterase 1 (TDP1): qHTS in cells in absence of CPT | hit rate 15% among 420,000 | AID 686978, 2013 | Potency, µM (series often up to 46.2 µM), without a hit: top-dose activity change, negative = growth inhibition, actives largely listed as inhibitors | DT40 Tdp1-/- hTDP1 cells, no CPT, ATP luminescence, 48 h; also: potency is read from the fitted curve at half-maximal effect; nearly all actives have a fitted effect of over 55% in size
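Cells were dispensed at 400 per well, compounds added by pin tool, plates incubated ≥48 hr at 37 °C, then CellTiter-Glo added for 30 min at room temperature before luminescence reading. Line: DT40 Tdp1-/- complemented with hTDP1; camptothecin omitted.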
HT1080NT lethal: kills 2HG-producing HT-1080-NT fibrosarcoma cells. Potency, µM (doses to about 46.1 µM), for inactives: top-dose activity, negative = less viability, most hits filed as cytotoxic. AID 686970. HT-1080-NT fibrosarcoma viability, CellTiter-Glo ATP luminescence, 48 h. hit rate 1.6% among 360,000;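 also: NT is the 2HG producing partner of a matched IDH1 knockdown line; potency is read from the fitted curve at half-maximal effect; 0% = DMSO-treated cells and -100% = media-only wells without cells; nearly all actives have a fitted effect of over 55% in size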
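750 cells/well, RPMI + 5% FBS; 2 h settle, compound pin-transfer, 48 h at 37 degrees C. CellTiter-Glo 10 min RT, luminescence. Normalized to DMSO and media-only wells.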
* hit, by the source's call; ? = inconclusive; . = no result given; [ ] = dose if it differs, or a comment. Unless noted, calls follow the shape of the dose curve; as a rule, active = well fitted curve in the direction sought with a large enough effect; inconclusive = small, poorly fitted or top-dose-only effect, or another doubt; inactive = no such curve, though single readings can be large; an effect the other way counts as inactive or inconclusive. Unless noted, % is scaled to controls: 0 for no effect and ±100 for the full control effect.

SMILES | HT1080 IDH1KD tx | TDP1 cell CPT | IL1B secr inh | TDP1 cell noCPT | HT1080NT lethal
COc1ccccc1C1CC(c2ccccc2)Nc2ncnn21 (stereo unspecified) | ? | 8.2µM* | 26 | 23µM* | ?
CCOC(=O)c1ccc[n+](CC(=O)Nc2cc(C(F)(F)F)ccc2Cl)c1 | 15% | -6% | 5 | -11% | 2%
COc1cc(C(=O)Nc2cccc(C)n2)ccc1OCC(=O)N1CCOCC1 | 7% | 4% | -10 | 19% | -3%
CCOC(=O)C1=CCN(S(=O)(=O)c2ccc(Br)cc2)C1c1ccc(C)cc1 (stereo unspecified) | ? | ? | 7 | 26µM* | -24%
Cc1cccc(OCC(=O)N(Cc2cccc(Cl)c2)Cc2ccco2)c1C | . | 6.5µM* | . | -82% | .
CN(C)C(CNC(=O)c1cc(S(=O)(=O)N(C)c2ccccc2)ccc1Cl)c1ccccc1 (stereo unspecified) | -8% | 5.8µM* | -10 | 6.5µM* | -3%
CC1CCN(C2=NC(=O)/C(=C/c3cn(-c4ccccc4)nc3-c3cccc(S(=O)(=O)N(C)C)c3)S2)CC1 | 0% | 7.3µM* | -30 | 6.5µM* | -2%
COc1ccccc1C(CNC(=O)c1cccc(S(=O)(=O)Nc2ccc(C)cc2)c1)N1CCCC1 (stereo unspecified) | 1% | ? | ? | ? | -3%
Cc1ccc(Cn2c(C(C)Nc3nc(-c4ccc(C)cc4)cs3)nc3cc(Cl)c(Cl)cc32)cc1 (stereo unspecified) | -2% | ? | -2 | -15% | 0%
COc1ccc(S(=O)(=O)N2CCN(c3ccc4nnc(-c5ccccc5)n4n3)CC2)cc1 | -27% | 12µM* | 0 | ? | -16%
CC1CC(=O)N(c2ccc(NCCc3ccc(O)cc3)c([N+](=O)[O-])c2)C1=O (stereo unspecified) | -16% | 16µM* | -1 | 15µM* | -4%
Cc1cc(NC(=O)CSc2nc3ccccc3c(=O)n2C2CCCC2)no1 | 1.8µM* | 1µM* | 28 | 0.92µM* | ?
CC1Cc2ccccc2N1C(=O)CSc1nnnn1C(C)C (stereo unspecified) | 12% | 1% | ? | -14% | 7%
COc1ccc(Cl)c(Cn2c(NCCCN(C)C)nc3c2c(=O)n(C)c(=O)n3C)c1 | 15% | -24% | 15 | -26% | 2%
Cc1cc(Br)ccc1OCCCCNCCO | -21% | 23µM* | -30 | 21µM* | -15%
C[C@H](OC(=O)c1[nH]cnc1C(=O)N1CCN(C(=O)OC(C)(C)C)CC1)c1ccccc1 | 6% | ? | 39 | 26µM* | 13%
COc1ccccc1Cn1c(=O)c2ccccc2n2c(Sc3ncnc4sccc34)nnc12 | ? | 21µM* | -85* | 21µM* | ?
COc1ccc(N=Nc2c(C)[nH]c3ccccc23)cc1 | 18µM* | ? | ? | ? | ?
CCCCn1c(N)c(N(CCC(C)C)C(=O)C2CCCC2)c(=O)[nH]c1=O | 4% | 6% | 2 | ? | 2%
COc1ccc(S(=O)(=O)N2CCOCC2)cc1NC(=O)c1c(C)noc1C | 6% | 7% | 3 | 0% | 11%
O=C(CN1C(=O)C(=O)N(C2CCCC2)C1=O)Nc1ccc(F)cc1F | 6% | 0% | 30 | -2% | 10%
OCC1(Cc2ccccc2)CCN(C2CCN(c3ccc(F)c(F)c3)CC2)CC1 | -24% | -29% | -118* | 12µM* | -26%
CCn1c(=O)c2sccc2n2c(CCC(=O)Nc3ccc(C(C)C)cc3)nnc12 | . | ? | . | 23µM* | .
COc1ccc(CC(=O)Nc2ccc(-c3nc4ccccc4s3)c(C)c2)cc1OC | . | ? | . | 26µM* | .
COc1cc(C(=O)NNC2=CC(=O)CC(C)(C)C2)cc(OC)c1OC | 9% | -4% | 37 | -12% | 3%
SMILES | HT1080 IDH1KD tx | TDP1 cell CPT | IL1B secr inh | TDP1 cell noCPT | HT1080NT lethal
CN1CCCC(n2nc(Cc3ccc(Cl)cc3)c3ccccc3c2=O)CC1 (stereo unspecified) | 4.1µM* | 13µM* | ? | 21µM* | 5.2µM*
COc1ccc(C(=O)NC(C)C2CC3CCC2C3)c(OC)c1 (stereo unspecified) | 0% | 23µM* | -3 | 21µM* | 8%
CCOC(=O)c1c(NC(=O)c2cc(C(C)C)on2)sc(C)c1C | . | -13% | . | -21% | .
Cc1ccc2onc(CNC(=O)NCc3ccccc3)c2c1 | . | -28% | . | -2% | .
COc1ccc(C2/C=C\CN(C(=O)c3ccccc3)CC(=O)N2Cc2cccc(F)c2)cc1 (stereo unspecified) | 0% | ? | 0 | -64% | -3%
COc1ccc(N(C(=O)c2cc3ccccc3oc2=O)C2C=CS(=O)(=O)C2)cc1 (stereo unspecified) | -4% | -6% | ? | 1% | 1%
COCCn1c(=O)c(-c2cc(F)cc(F)c2)nc2cnc(N3CCOCC3)nc21 | . | 0% | . | 2% | .
CCc1nc2c(OCC(=O)c3ccc(Cl)cc3Cl)cccn2c1N(C)C(=O)c1ccncc1 | 0% | ? | 3 | ? | 18%
O=C(Nc1ccc(Br)cc1)N1CCC(CN2CCCC2)CC1 | . | ? | . | -13% | .
CCOC(=O)N1CCN(c2cc(NCCC(=O)O)c3c4c(onc24)-c2ccccc2C3=O)CC1 | ? | ? | -64* | ? | ?
NNC(=O)c1oc2nc(-c3ccco3)cc(-c3ccco3)c2c1N | -11% | ? | -53* | ? | -16%
CCn1c(SCC(=O)c2ccc(OC)cc2)nnc1C(C)NC(=O)c1ccc(OC)cc1 (stereo unspecified) | -1% | ? | -8 | -27% | -4%
COc1ccccc1NC(=O)COC(=O)CCn1c(C)csc1=O | 3% | 15% | 7 | 4% | 7%
CC(C)=NNC(=O)C1=NNC(=O)C1 | 3% | -6% | 8 | -1% | -2%
Cc1cnc(CNc2nc(-c3ccccc3Cl)nc3ccccc23)cn1 | . | -15% | . | -14% | .
COc1ccc(CNC(=O)C2CCN(S(=O)(=O)c3c(C)noc3/C=C/N(C)C)CC2)cc1 | 2% | -2% | 35 | 20% | 2%
Cc1[nH]n(-c2ccccc2)c(=O)c1C(=O)c1ccc([N+](=O)[O-])cc1 | -11% | ? | 0 | ? | -14%
Cc1cnc(-n2ncc(C(=O)NCC3COCCO3)c2C2CC2)nc1-c1cccs1 (stereo unspecified) | . | -7% | . | -13% | .
Cc1cc(C)cc(CC(=O)N2CCC2(C)C(=O)NS(=O)(=O)c2ccc(C(C)(C)C)cc2)c1 (stereo unspecified) | 1% | -23% | 42 | -9% | -3%
CN1CCC(CC(C(=O)N2CCCC2)(c2ccccc2)c2ccccc2)C1 (stereo unspecified) | -12% | 23µM* | -18 | ? | -14%
CCCCC(=O)N1C/C=C\C(c2ccc(OC)cc2)N(Cc2ccc(F)cc2)C(=O)C1 (stereo unspecified) | ? | ? | 12 | ? | 0%
CC1(C)CC(=O)C(C(C2=C(O)CC(C)(C)CC2=O)c2cccc(O)c2)C(=O)C1 (stereo unspecified) | 0% | -16% | 13 | 0% | 14%
Oc1ccc(Br)cc1-c1cc(-c2ccccc2)n[nH]1 | 21µM* | ? | -2 | ? | 29µM*
OC1(c2cccnc2)CCN(Cc2ccc3c(c2)CN(Cc2ccsc2)CCO3)CC1 | . | 9%[9.04 µM] | . | -23% | .

Source: PubChem BioAssay
